From PubChem
S2 tox: viability counter-screen for ATXN expression inhibitors | S2 cells (HEK-293 line with an ATXN2-luciferase reporter) viability, CellTiter-Fluor protease fluorescence, 24 h | actives 0.49% (n = 400,000) | Potency, µM (highest dose often 56.7 µM), most hits filed as cytotoxic; also: potency is read from the fitted curve at half-maximal effect; nearly all actives have a fitted effect of over 40% in size
DRD3 antagonist: antagonists of human D3 dopamine receptor; P35462; D3R cells, DiscoveRx beta-arrestin luminescence, antagonist mode; hits give low values; max response, negative = inhibition, %; actives 2.5% (n = 360,000); in the data active = max response below about -50%; inconclusive = no clear call, values can overlap the other calls; also: % is scaled to controls: 0 for no effect and ±100 for the full control effect
Target sequence (P35462 whole entry, looked up): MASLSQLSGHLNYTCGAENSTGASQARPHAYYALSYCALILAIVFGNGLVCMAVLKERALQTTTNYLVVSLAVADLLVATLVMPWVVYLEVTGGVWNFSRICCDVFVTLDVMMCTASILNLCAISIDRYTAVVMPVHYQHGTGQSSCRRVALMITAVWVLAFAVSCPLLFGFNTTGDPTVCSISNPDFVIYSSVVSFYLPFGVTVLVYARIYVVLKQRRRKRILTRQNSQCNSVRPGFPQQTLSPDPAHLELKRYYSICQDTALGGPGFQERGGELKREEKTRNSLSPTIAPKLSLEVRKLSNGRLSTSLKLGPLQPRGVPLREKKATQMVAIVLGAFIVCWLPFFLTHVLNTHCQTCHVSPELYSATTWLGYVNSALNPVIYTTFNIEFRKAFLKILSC
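Cells plated overnight at 1500 cells/well, then exposed to library compounds with dopamine controls for 90 minutes at 37 degrees C. DiscoveRx reagent added for 30–60 minutes at room temperature; luminescence read, quantitative HTS format.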
TGFb inhibitor: blocks TGF-b signaling | HepG2 CAGA-GFP TGF-b/SMAD3 reporter, GFP fluorescence, 18 h; TGF-beta stimulated, 500 pg/mL final | Potency, µM (doses to about 46.1 µM), inactives show at the highest dose activity, negative = inhibition, hits mostly inhibitors | actives 1.2% (n = 410,000); also: potency is read from the fitted curve at half-maximal effect; % is scaled to controls: 0 for no effect and ±100 for the full control effect; nearly all actives have a fitted effect of over 65% in size
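Smad-responsive CAGA-GFP expression was quantified in HEPG2 cells exposed to compounds and 500 pg/mL final TGF-beta for 18 h at 37 degrees C; unstimulated wells defined full inhibition.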
HepG2 tox: HepG2 cytotoxicity, counter-screen for TGF-b inhibitors; AID 588856; HepG2 CAGA-GFP viability, ATP luminescence, 18 h; actives 0.76% (n = 410,000); Potency, µM (series often up to 46.1 µM), for the others: at the top dose activity change, negative = cytotoxicity, usual class: cytotoxic; also: potency is read from the fitted curve at half-maximal effect
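CellTiter-Glo luminescence gave cytotoxicity after 18 hours at 37 degrees C. The cells were HepG2 CAGA-GFP in 1% FBS DMEM, stimulated with 500 pg/mL TGF-beta after compound addition. %Activity was normalised to no-cell wells (complete cell-killing) and DMSO (no toxicity), and curves were fitted and classified.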
ATXN2 expr inh: reduces ATXN2 reporter expression in HEK-293 cells. HEK-293 ATXN2-luciferase reporter, luminescence, 24 h. Potency, µM (series often up to 57 µM), without a hit: at the highest dose activity change, negative = inhibition, usual class: inhibitors. actives 0.72% (n = 360,000); also: potency is read from the fitted curve at half-maximal effect; % is scaled to controls: 0 for no effect and ±100 for the full control effect; nearly all actives have a fitted effect of over 55% in size
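ATXN2-luciferase reporter cells (luciferase flanked by upstream and downstream ATXN2 gene portions) were treated 24 h at 37 °C with compounds at up to 57 uM. SteadyGlo luminescence gave expression; GF-AFC fluorescence gave viability.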
D3 ag: D3 dopamine receptor (human) agonism; D3R DiscoveRx beta-arrestin cells, luminescence, 90 min; actives 0.58% (n = 410,000); P35462; max activation, %; in the data active = max activation above about 30%; also: 0% is about no effect
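Agonist-mode cell screen: cells plated at 1500/well and incubated overnight at 37 °C, then exposed to library compounds for 90 min at 37 °C. Detection reagent was added for 30–60 min at room temperature, and luminescence was read.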
* hit, by the source's call; i = inactive; ? = inconclusive; nt = no result shown; [ ] = dose if it differs, or a comment. An excerpt weighted towards active compounds, which were near 4.8% of everything screened. Unless noted, calls follow the shape of the dose curve; as a rule, active = well fitted curve in the direction sought with a large enough effect; inconclusive = small, poorly fitted or top-dose-only effect, or another doubt; inactive = no such curve, though single readings can be large; an effect the other way counts as inactive or inconclusive.

SMILES	S2 tox	DRD3 antagonist	TGFb inhibitor	HepG2 tox	ATXN2 expr inh	D3 ag
COc1ccccc1CNS(=O)(=O)c1ccc2c(c1)NC(=O)C(C)C(=O)N2 (stereo not given)	nt	nt	?	-8%	nt	-14
COc1cccc2c1C(=O)/C(=C/c1ccc(N(C)C)cc1)C2	nt	nt	-3%	-35%	nt	nt
CSc1ccc(CNc2nnnn2C)cc1	i	-3	-12%	-4%	0%	46*
CCCCN(C)CCNC(=O)c1ccc2c(=O)n(CCc3ccccc3)c(=O)[nH]c2c1	i	nt	1%	-4%	10%	-1
OC1(Cc2cc(-c3ccccc3)no2)CCN(CCCc2ccccc2)CC1	?	-75*	-8%	-44%	9%	-8
CN(CC(=O)Nc1cccc(C#N)c1)Cc1ccc(Cl)cc1	nt	-74*	0%	6%	23%	-18
Cc1cc(C=c2sc3nc4ccccc4n3c2=O)c(C)n1-c1ccccc1	nt	nt	nt	nt	0.24µM*	nt
CCCCC(CC)CNC(=O)c1ccc(Cn2c(=O)[nH]c3cc(OC)c(OC)cc3c2=O)cc1 (stereo not given)	nt	nt	0%	-39%	nt	5
Nc1nc(N2CCN(C(c3ccccc3)c3ccccc3)CC2)n[nH]1	i	-12	14%	18%	-33%[11.3 µM]	0
CC[C@@]1(C(=O)OC)N[C@H](CN(C)C(=O)Nc2ccc(C(F)(F)F)cc2)[C@@H]2C(=O)N(Cc3ccccc3)C(=O)[C@@H]21	i	?	-7%	-2%	1%	4
c1ccc(CN2CCC(Nc3nc(-c4ccccc4)nc4ccccc34)CC2)cc1	?	-2	?	-112%	?	-11
COc1ccc(Cl)cc1N/C(N)=N/c1nc(C)cc(=O)[nH]1	i	27	4%	-12%	3%	-9
CC1CCN(CCCNc2cc(NCCO)c([N+](=O)[O-])c3nonc23)CC1	i	-20	-1%	8%	-1%	-24
Cc1ccc(S(=O)(=O)c2nc(-c3ccccc3)oc2SCC(=O)NC2CCCCC2)cc1	i	nt	3%	0%	4%	64*
C[C@H](CO)N1C[C@H](C)[C@@H](CN(C)C(=O)c2cnccn2)Oc2cc(C#CCC3CCCC3)ccc2S1(=O)=O	i	-61*	?	-34%	-22%	-7
CCCCC(c1nnnn1CCOC)N1CCN(Cc2ccccc2)CC1 (stereo not given)	i	-80*	13%	-1%	4%	-1
Cc1ccc(NS(=O)(=O)c2ccc(C3CCCCC3)cc2)cc1	?	0	13µM*	10µM*	-30%	7
CC(C)(C)OC(=O)N1CCC(c2c(C(=O)NCCc3ccsc3)cnn2-c2ccccc2Cl)CC1	nt	nt	0%	-27%	nt	-8
CCOC(=O)N1CCC(NCCNC(=O)c2ccccc2)CC1	i	-73*	7%	4%	-4%	-2
O=[N+]([O-])c1ccc(Cl)cc1CN1CCCCCC1	i	-4	-1%	-12%	-7%	-13
Cc1cccc(-c2nc3scc(CCNS(=O)(=O)c4ccc(F)cc4C)n3n2)c1	nt	nt	11µM*	-33%	nt	-14
CC(Oc1ccc(Br)cc1)C(=O)NNC(=O)CCN1CCN(c2ccccc2)CC1 (stereo not given)	i	-10	-4%	-30%	0%	14
CC(=O)NC(CCS(C)(=O)=O)C(=O)Nc1cccc(Cl)c1Cl (stereo not given)	i	-28	-7%	-5%	6%	-3
O=C(/C=C/c1ccc(Cl)cc1Cl)n1cccn1	i	-59*	-9%	-21%	-17%	0
O=C1C(=O)N(CCS(=O)(=O)c2ccccc2)c2ccc(Cl)cc21	i	-75*	22µM*	-106%	-14%	-23
SMILES	S2 tox	DRD3 antagonist	TGFb inhibitor	HepG2 tox	ATXN2 expr inh	D3 ag
O=C(COC(=O)c1ncc(Cl)c(Cl)c1Cl)Nc1ccc(Cl)cn1	i	-8	-11%	1.4µM*	-7%	-17
COc1cc(C)c(/C=C(\C#N)C(=O)Nc2ccc(C)cc2)cc1C(C)C	nt	?	-14%	3%	-22%	-43
CC(=O)N1c2ccccc2CC1C(=O)N1CCN(c2cccc(Cl)c2)CC1 (stereo not given)	i	nt	31%	0%	3%	1
Cc1ccc(C(C)C)c(OCC(O)CNC2CCCC2)c1 (stereo not given)	?	-5	-19%	-104%	nt	-1
NC(=O)c1cccc(-c2ccnc3c2CC(C(=O)NCc2ccco2)O3)c1 (stereo not given)	i	?	9%	2%	10%	-2
Cc1oc2c(c1C(=O)O)C(=O)c1ccccc1C2=O	i	0	5µM*	7.1µM*	-12%	1
COc1ccccc1NS(=O)(=O)c1cc([N+](=O)[O-])ccc1N/N=C/c1c(C)[nH]c2ccccc12	?	-52*	-17%	-40%	-25%	-33
CC(=O)c1ccc(NC(=O)C2=CC(c3ccc(C)cc3)=NS(=O)(=O)N2C)cc1	?	nt	?	-17%	-23%	-5
O=C(NCc1ccco1)c1ccc(Cn2c(SCc3ccccc3F)nc3cccnc32)cc1	nt	nt	13µM*	-36%	nt	3
CCCCCCn1ccc(=N)cc1	i	0	-7%	-18%	?	2
O=S(=O)(c1ccc(Cl)cc1)N1CCN(c2nc(-c3ccc(F)cc3)nc3cc(Cl)ccc23)CC1	nt	nt	26%	5%	nt	nt
O=c1cc(N2CCN(c3ccccc3)CC2)[nH]c(=O)n1C1CCCCC1	i	-24	-27%	-25%	5µM*	-1
CCCCCCSc1ccc(-c2nc3ccc(C)cn3c2NCCCC)cc1OC	28µM*	5	nt	nt	0%	4
CCN(CC)CCOc1cccc(C(C)C)c1	i	-11	-2%	6%	0%	-23
Cc1cccc(CNC(=O)C2CCN(S(=O)(=O)c3ccc4c(c3)CCCN4C(=O)C3CCC3)CC2)c1	i	nt	?	6%	-8%	-3
C/C=C/c1ccc(OCCCNC2CCCC2)c(OC)c1	i	-61*	-10%	-38%	-14%	0
CC(C)(C)n1nnnc1C(c1cccs1)N1CCN(C/C=C/c2ccccc2)CC1 (stereo not given)	?	-122*	-3%	3%	-16%	-12
O=C(CCCn1c(=O)[nH]c2ccc(Br)cc2c1=O)N1CCN(c2cccc(Cl)c2)CC1	i	nt	5µM*	-28%	-28%	11
COc1ccc(NC(=O)CCn2c(=O)c3cccn3c3ccccc32)cc1	i	-24	-1%	-4%	1%	-19
O=C(CN1CCN(c2cccc(Cl)c2)CC1)Nc1ccc([N+](=O)[O-])cc1C(=O)Nc1ccccc1F	i	69	0%	3%	nt	19
